Screening results: PubChem, Broad Institute
An excerpt weighted towards active compounds, which were near 3.9% of everything screened.
CASP6 VEID inh: human caspase-6 inhibitors, primary screen, biochemical, VEID-R110 fluorescence, single point, set 2 | purified caspase-6, Z-VEID-R110 cleavage fluorescence | inhibition, % at 12.5 µM | P55212 | AID 686996, 2013 | 350,000 compounds, 0.53% hits;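 active = mean inhibition across replicates at least about 35%, with every replicate also reaching that limit, limit read from the data; inconclusive = only one of the two criteria met; inactive = neither criterion met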;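 also: 0% = median of neutral control wells and 100% = no fluorescence left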
Mot1-301 SUMO: yeast Mot1-301 growth rescue at high temperature, primary screen, SUMOylation pathway inhibitor project, S. cerevisiae, ATP luminescence, 38.5C | S. cerevisiae Mot1-301 growth rescue; percent above DMSO median, 100 means doubled | growth rescue, % at 18.8 µM | 320,000 compounds, 1% hits;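 active = every valid replicate shows activation above 250% relative to neutral control wells; inactive = the rest, any valid replicate at or below 250%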;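 also: OY570 slx delta 5 strain wells were the positive control but not used for scaling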
N-glyco inh: increase of ERlucT glycosylation luciferase signal, primary screen, N-linked glycosylation inhibitor project, D54 ERlucT cells, luminescence, set 2 | D54 ERlucT glycosylation luciferase reporter, 24 h; percent of 100 nM tunicamycin response | reporter increase, % at 12.5 µM | 360,000 compounds, 0.23% hits | AID 588692, 2011;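 active = mean luciferase reporter signal, scaled so untreated is 0 and the glycosylation-blocking control 100, at or above a set limit in every replicate; inconclusive = mean reaches the limit but not every replicate does; inactive = mean below the limit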;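 also: luciferase carries N-glycosylation sites so blocking glycosylation raises the light; 0% = median of neutral control wells and 100% = median of 100 nM tunicamycin wells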
CDK5 p35 inh: inhibitors of human CDK5/p35 kinase, primary screen, biochemical, single concentration; Cyclin-dependent kinase 5 (Homo sapiens) + Cyclin-dependent kinase 5 activator 1 (Homo …; Recombinant CDK5/p35, ADP-Glo luminescence, 60 min; inhibition, % at 10 µM; 330,000 compounds, 0.01% hits;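 active = highest replicate inhibition of at least 50% and at least 75% of replicates reaching 50%; inconclusive = only one of the two criteria met; inactive = both criteria failed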;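 also: plate controls were DMSO neutral control for no effect and GW8510 at 10 µM for full effect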
ALR inh: inhibitors of human ALR sulfhydryl oxidase, primary screen, biochemical, H2O2 detection, HRP-luminol luminescence, single point | FAD-linked sulfhydryl oxidase ALR (Homo sapiens), P55789 | purified ALR, DTT oxidation | inhibition, % (concentration not given with the values) | 290,000 compounds, 3.8% hits;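 active = mean replicate inhibition above about 79%, with every replicate also reaching it, limit read from the data; inconclusive = only one of the two criteria met; inactive = mean below limit and not every replicate reaching it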
NSD2 HMT inh: NSD2 histone methyltransferase inhibitors, primary screen, biochemical, AlphaScreen, single concentration, set 2; Histone-lysine N-methyltransferase NSD2 (Homo sapiens), O96028; NSD2 peptide methylation, 120 min; inhibition, % at 12.5 µM; 310,000 compounds, 0.54% hits; in the data active = inhibition above about 50%
Target sequence (O96028 whole entry, looked up): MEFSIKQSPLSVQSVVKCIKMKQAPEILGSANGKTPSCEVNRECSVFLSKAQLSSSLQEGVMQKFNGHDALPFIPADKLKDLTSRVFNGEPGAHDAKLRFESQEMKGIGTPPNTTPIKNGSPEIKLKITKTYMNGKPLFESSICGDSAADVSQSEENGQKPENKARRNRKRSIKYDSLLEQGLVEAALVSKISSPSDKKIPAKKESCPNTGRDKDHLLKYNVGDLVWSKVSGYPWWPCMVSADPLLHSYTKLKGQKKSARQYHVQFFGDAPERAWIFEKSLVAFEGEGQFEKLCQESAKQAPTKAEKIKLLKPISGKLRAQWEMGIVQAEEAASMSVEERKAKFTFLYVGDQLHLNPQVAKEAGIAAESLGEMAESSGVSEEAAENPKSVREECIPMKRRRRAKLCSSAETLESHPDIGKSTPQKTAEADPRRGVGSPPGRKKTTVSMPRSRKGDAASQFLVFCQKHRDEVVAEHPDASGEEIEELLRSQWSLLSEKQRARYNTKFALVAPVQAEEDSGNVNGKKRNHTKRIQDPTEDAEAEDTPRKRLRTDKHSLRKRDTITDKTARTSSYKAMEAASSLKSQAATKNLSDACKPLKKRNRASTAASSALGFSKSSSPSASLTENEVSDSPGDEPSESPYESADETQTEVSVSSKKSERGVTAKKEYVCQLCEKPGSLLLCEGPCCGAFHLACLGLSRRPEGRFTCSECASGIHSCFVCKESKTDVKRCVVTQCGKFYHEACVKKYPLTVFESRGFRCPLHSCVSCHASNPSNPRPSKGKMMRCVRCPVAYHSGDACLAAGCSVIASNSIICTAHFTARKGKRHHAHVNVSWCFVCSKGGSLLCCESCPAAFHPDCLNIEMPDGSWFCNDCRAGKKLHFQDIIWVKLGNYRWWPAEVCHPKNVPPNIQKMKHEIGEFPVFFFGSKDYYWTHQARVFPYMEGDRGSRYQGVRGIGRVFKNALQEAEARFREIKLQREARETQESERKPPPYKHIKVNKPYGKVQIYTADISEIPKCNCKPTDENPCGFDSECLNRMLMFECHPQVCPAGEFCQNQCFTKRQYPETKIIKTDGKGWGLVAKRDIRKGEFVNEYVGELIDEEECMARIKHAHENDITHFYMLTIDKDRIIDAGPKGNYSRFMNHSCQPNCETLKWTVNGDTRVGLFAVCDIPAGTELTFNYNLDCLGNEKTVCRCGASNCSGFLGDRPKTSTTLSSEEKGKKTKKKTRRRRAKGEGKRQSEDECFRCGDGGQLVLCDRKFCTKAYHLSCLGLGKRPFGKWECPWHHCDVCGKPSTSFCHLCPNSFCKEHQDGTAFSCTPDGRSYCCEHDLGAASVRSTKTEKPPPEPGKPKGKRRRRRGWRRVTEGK
* = called active by the depositor; ? = inconclusive; nt = not tested or not shown.

SMILES | CASP6 VEID inh | Mot1-301 SUMO | N-glyco inh | CDK5 p35 inh | ALR inh | NSD2 HMT inh
C[C@H]1CN(S(=O)(=O)C(C)(C)C)[C@H](CCO)/C1=C\c1ccccc1 | -2 | nt | -1 | 12 | nt | nt
Cc1cc(S(=O)(=O)N2CCCCC2CCNC(=O)C(=O)NCCN2CCOCC2)ccc1F (centres undefined) | -1 | nt | 4 | nt | nt | -1
CC(C)CC#Cc1cnc2c(c1)C(=O)N([C@@H](C)CO)C[C@H](C)[C@@H](CN(C)C(=O)CCN1CCCCC1)O2 | 1 | nt | nt | nt | nt | nt
O=C(Nc1ccccc1C(=O)O)c1cccc(N2C(=O)c3ccccc3C2=O)c1 | 2 | 2 | 1 | 0 | 10 | -1
CC(C)Cn1c(N)c(C(=O)CCl)c(=O)n(C)c1=O | -2 | 7 | -6 | 1 | 98* | nt
Cc1noc(C)c1S(=O)(=O)Nc1ccc2c(c1)CC(=O)N([C@@H](C)CO)C[C@@H](C)[C@@H](CN(C)C(=O)NC(C)C)O2 | 0 | nt | nt | nt | nt | nt
COc1cc2c(cc1OC)C(=O)N1[C@H]3c4cc(C)ccc4OC[C@@H]3[C@H](c3ccccc3)[C@]1(C)C(=O)N2 | 5 | 175 | 52* | -2 | 0 | nt
CC1CN(S(=O)(=O)c2ccc(C(=O)Nc3nnc(-c4ccco4)o3)cc2)CC(C)O1 (centres undefined) | 2 | 2 | 3 | -1 | 87* | 0
O=Cc1c(SCCO)nc2ccccn2c1=O | 2 | 13 | 1 | 1 | -10 | 8
Cc1ccc2c(C)c(C(=O)Nc3ccc(S(=O)(=O)Nc4onc(C)c4C)cc3)oc2c1 | 10 | -14 | 2 | 0 | 97* | 11
CCOC(=O)c1c(C)[nH]c(N=Nc2ccccc2)c1C | nt | -6 | -2 | -1 | 87* | 1
COc1cccc(N/N=C/c2cccc(Br)c2O)c1 | 3 | 3 | -5 | 1 | 99* | 2
O=C(c1ccc(Cl)c([N+](=O)[O-])c1)N(Cc1ccc(F)cc1)C1CCS(=O)(=O)C1 (centres undefined) | -1 | -4 | 0 | -1 | 3 | 1
COCC(=O)Nc1ccc2c(c1)C(=O)N(C)[C@H]1CC[C@H](CC(=O)Nc3ccccc3)O[C@@H]1CO2 | 4 | nt | nt | nt | nt | nt
COc1ccc(-c2c(-c3ccc(O)cc3O)n[nH]c2C(F)(F)F)cc1 | 8 | -4 | -1 | -1 | nt | nt
Cc1noc(NS(=O)(=O)c2ccc(NC(=O)CSc3nc4c(cc3C#N)CCC4)cc2)c1C | 5 | -2 | 1 | 1 | 98* | nt
O=C(c1cccnc1)N1CC[C@@H]2[C@@H](CO)Nc3ccc(C4=CCCCC4)cc3[C@@H]21 | 0 | nt | nt | nt | nt | nt
CN(C)c1ccc(/C=N/NC(=S)NCc2ccco2)cc1 | -1 | 10 | -2 | 1 | 98* | 2
CCN(c1cccc(C)c1)c1ncnc2nc[nH]c12 | -5 | 16 | -5 | 3 | -15 | nt
COc1cccc(NC(=O)C[C@H]2CC[C@@H]3[C@@H](COc4ccc(NC(C)=O)cc4C(=O)N3C)O2)c1 | 1 | nt | nt | nt | nt | nt
NS(=O)(=O)c1ccc(CCNC(=O)CSc2ccc([N+](=O)[O-])cc2)cc1 | 0 | 20 | 5 | 1 | 3 | -2
C[C@H](CO)N1C[C@H](C)[C@H](CN(C)C(=O)c2cccnc2)Oc2ncc(-c3ccc(C#N)cc3)cc2C1=O | -3 | nt | nt | nt | nt | nt
Cc1nc2c(C)cccc2cc1C(=O)N/N=C/c1cccc([N+](=O)[O-])c1 | 0 | 12 | 11 | nt | 98* | -2
COc1cccc(N2C(=O)C3CCCN3C2c2ccc(N(C)C)cc2)c1 (centres undefined) | 0 | -10 | -1 | 2 | 95* | nt
COc1ccc(NC(=O)/C=C2\SC(=O)NC2=O)cc1 | -2 | -32 | 12 | 0 | 97* | 5
SMILES | CASP6 VEID inh | Mot1-301 SUMO | N-glyco inh | CDK5 p35 inh | ALR inh | NSD2 HMT inh
CC1Cc2ccccc2N1C(=O)COC(=O)c1ccc([N+](=O)[O-])o1 (centres undefined) | 47* | -11 | 0 | 1 | -28 | nt
CCC1CCCCN1CCNC(=O)CNS(=O)(=O)c1ccc2nc(C)sc2c1 (centres undefined) | nt | 315* | 2 | 0 | -69 | 9
CCCCn1c(N)c(N(CC(C)C)C(=O)c2cc(-c3ccco3)nc3ccccc23)c(=O)[nH]c1=O | 39* | 8 | -1 | 2 | 1 | 4
CC(C)C(=O)Nc1nnc(SCc2cccc(F)c2)s1 | -4 | -5 | -1 | -1 | nt | -1
Cc1noc(C)c1S(=O)(=O)Nc1ccc2c(c1)CC(=O)N([C@H](C)CO)C[C@H](C)[C@@H](CN(C)S(=O)(=O)c1ccccc1)O2 | -1 | nt | nt | nt | nt | nt
O=c1c2ccccc2c(-c2n[nH]c(=S)o2)nn1Cc1ccccc1 | -3 | 7 | 1 | 1 | 26 | -2
COc1ccc2c3c(n(C)c2c1)[C@@H](CO)N(C(=O)CC1CC1)CC31CCN(C(=O)C2CC2)CC1 | -2 | nt | nt | nt | nt | nt
CCSc1nnc(NC(=O)C2CCCN(S(=O)(=O)c3cnc[nH]3)C2)s1 (centres undefined) | -1 | 300 | -1 | 0 | 93* | nt
C[C@H]1CN([C@@H](C)CO)C(=O)Cc2cc(NC(=O)Nc3ccc4c(c3)OCO4)ccc2O[C@@H]1CN(C)S(=O)(=O)c1ccccc1 | 4 | nt | nt | nt | nt | nt
O=C(C=Cc1ccco1)c1ccco1 | 56* | nt | 3 | 2 | nt | 0
Cc1nc2ccccn2c1C(=O)NNC(=S)Nc1ccc(Cl)cc1 | nt | -5 | 2 | 4 | 87* | -4
O=C(/C=C1\SC(=O)N(CC(=O)Nc2ccc(F)cc2)C1=O)Nc1ccc(Cl)cc1 | 1 | -4 | 4 | 1 | -5 | -4
CCn1c(/C=C/c2ccc(O)cc2)nc2ccccc2c1=O | 0 | 11 | 0 | 1 | 98* | -1
CNC(=O)c1cc(Cl)c(OC)c(OC)c1 | 3 | 113 | 4 | -1 | 1 | -1
O=C(NCc1ccccn1)c1cccc(S(=O)(=O)Nc2ccc(SC(F)F)cc2)c1 | -2 | 1 | -1 | 0 | 98* | -1
CCOC(=O)c1ccc(Oc2c(C)oc3c(CN4CCN(C)CC4)c(O)ccc3c2=O)cc1 | nt | 357* | 0 | -1 | -10 | 1
Cc1ccc(S(=O)(=O)N(C)/N=C/c2ccc(N(C)C)cc2)cc1 | -3 | -14 | 0 | 1 | 99* | -2
